# Measurements reported in PubChem BioAssay.
# Active and inactive are the calls of the source.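 Rule for the calls, unless noted: active = compounds whose cell count with miR-34 switched on is under 0.7 times the count with it off; inactive = the rest.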
# Tests used:
# [1] = viability loss with induced miR-34 in A549 – imaging, A549 dox-inducible miR-34, nuclei and caspase counts, primary screen (AID 1347080); settings: A549 miR-34 inducible, Hoechst nuclei count, 48 h
# [2] = chitosan synthesis blockers in C. neoformans – flow cytometry, Cibacron Brilliant Red staining (AID 1347148; call rule not given here;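 note: compound exposure lasted three days at 37 degrees C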); settings: Cryptococcus neoformans chitosan, stronger effect = lower value; at 10 µM unless noted
# [3] = MELAS cybrid and Rieske KO viability enhancers – cell-based, MELAS cybrids, Rieske KO mouse fibroblasts, CellTiter-Glo, primary screen (AID 1508586;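 active = mean z-score across replicates of 1.96 or higher in either the MELAS or the Rieske mutant cell line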;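 note: z relative to plate mean and SD of compound and empty wells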); settings: low glucose
# [4] = system: Hepatitis C virus NS3 helicase; experiment: blockers of NS3h binding to ssDNA – biochemical, fluorescence polarization, LOPAC1280 library, primary screen (AID 687035; in the data active = inhibition above about 37%); settings: Purified HCV NS3 helicase, Cy5-dT15 ssDNA binding fluorescence polarization; stronger effect = higher value; concentration not given here
# [5] = compounds altering Cy5-DNA-NS3h complex signal – biochemical, LOPAC1280, artefact control for HCV NS3 helicase inhibitor project (AID 687037; call rule not given here); settings: Cy5-DNA-NS3h complex fluorescence interference counterscreen
# [6] = blockers of cellular phospholipid synthesis – cell-based, LOPAC library, screen 4, primary screen (AID 1347384; call rule not given here); settings: animal cells, phospholipid biosynthesis inhibition screen; at 10 µM
# [7] = galactose survival enhancers in mitochondrial complex I cybrids – cell-based, galactose medium, ATP luminescence, primary screen (AID 1645843;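 active = z-score of at least 1.8 in each of two replicates, scored against plate mean and spread of sample wells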;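 note: positive z means more ATP and so rescue of galactose-driven cybrid death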); settings: complex I mutant cybrid cells, 72 h, stronger effect = higher value
# [8] = stronger effect = lower value, cell number ratio, induced over uninduced
# [9] = measured here: relative caspase fold change +Dox/-Dox
# [10] = measured here: total cells with miR-34 induction, stronger effect = lower value
# [11] = measured here: total cells without miR-34 induction
# [12] = MELAS cybrid survival, CellTiter-Glo 48 h, stronger effect = higher value
# [13] = Rieske KO mouse fibroblast survival, CellTiter-Glo 72 h
smiles,measurement,setting,value
CCCCCCCC/C=C\CCCCCCCC(=O)OC[C@@H](COP(O)(O)=S)OC,fold change,[1]; [8],1.15 (inactive)
same,fold change,[1]; [9],0.718
same,cell count,[1]; [10],6260
same,cell count,[1]; [11],5460
COC(C/C=C/C=C/CC/C=C\CC(C)/C=C\C(=C/C(=O)O)CC(=O)O)/C(C)=C\C=C(/C)C(=O)O (centres undefined),fold change,[1]; [8],0.975 (inactive)
same,fold change,[1]; [9],1.25
same,cell count,[1]; [10],5720
same,cell count,[1]; [11],5870
same,fold fluorescence,[2],5.28 [at 10.3 µM] (inactive)
CCCCC/C=C\C/C=C\C/C=C\C/C=C\CCCC(=O)NC1CC1,fold change,[1]; [8],1.01 (inactive)
same,fold change,[1]; [9],0.962
same,cell count,[1]; [10],5860
same,cell count,[1]; [11],5800
CNCCCCCCN(C)N(O)N=O,fold change,[1]; [8],0.998 (inactive)
same,fold change,[1]; [9],0.973
same,cell count,[1]; [10],6040
same,cell count,[1]; [11],6050
CCCCC/C=C\C/C=C\C/C=C\C/C=C\CCCC(=O)N[C@@H](C)C(=O)O,fold change,[1]; [8],0.941 (inactive)
same,fold change,[1]; [9],1.84
same,cell count,[1]; [10],5770
same,cell count,[1]; [11],6140
COC[C@H]1OC(=O)c2coc3c2[C@@]1(C)C1=C(C3=O)[C@@H]2CCC(=O)[C@@]2(C)C[C@H]1OC(C)=O,fold change,[1]; stronger effect = lower value,0.997 (inactive)
same,fold change,[1]; [9],1.29
same,cell count,[1]; [10],1550
same,cell count,[1]; [11],1560
same,fold fluorescence,[2],5.16 [at 116.7 µM] (inactive)
CCCC[C@@H](C)C(OC(=O)C[C@@H](CC(=O)O)C(=O)O)C(C[C@@H](C)C[C@H](O)CCCC[C@@H](O)C[C@H](O)[C@H](C)N)OC(=O)C[C@@H](CC(=O)O)C(=O)O (some centres undefined),fold change,[1]; [8],0.933 (inactive)
same,fold change,[1]; [9],0.809
same,cell count,[1]; [10],5390
same,cell count,[1]; [11],5780
N#CC(C#N)=NNc1ccc(OC(F)(F)F)cc1,fold change,[1]; stronger effect = lower value,1.05 (inactive)
same,fold change,[1]; [9],0.834
same,cell count,[1]; [10],1180
same,cell count,[1]; [11],1130
same,fold fluorescence,[2],9.07 [at 196.7 µM] (inactive)
CO/C1=C\C(C)=C\[C@@H](C)[C@@H](O)[C@@H](C)C/C(C)=C/C=C/[C@H](OC)[C@@H]([C@@H](C)[C@@H](O)[C@H](C)[C@@]2(O)C[C@@H](O)[C@H](C)[C@@H](C(C)C)O2)OC1=O,fold change,[1]; [8],1.05 (inactive)
CCCCCCCCCCCCCC(=O)O[C@@H]1[C@@H](C)[C@@]2(O)[C@@H](C=C(CO)C[C@@]3(O)C(=O)C(C)=C[C@@H]23)C2C(C)(C)[C@@]21OC(C)=O (some centres undefined),fold change,[1]; [8],0.676 (active)
NC1CC1c1ccccc1 (centres undefined),z-score,[3]; [12],-0.158 (inactive)
same,z-score,[3]; [13],-0.299
CCc1cc2c(s1)-n1c(C)nnc1CN=C2c1ccccc1Cl,fold change,[1]; stronger effect = lower value,0.948 (inactive)
same,fold change,[1]; [9],0.493
same,cell count,[1]; [10],8260
same,cell count,[1]; [11],8710
same,z-score,[3]; [12],-0.248 (inactive)
same,z-score,[3]; [13],-0.187
NC(N)=NOCCC(N)C(=O)O (centres undefined),inhibition,[4],0% (inactive)
same,fluorescence ratio (interference),[5],1.1 (inactive)
same,fold change,[1]; stronger effect = lower value,0.949 (inactive)
same,fold change,[1]; [9],1.82
same,cell count,[1]; [10],9120
same,cell count,[1]; [11],9610
same,outcome,[6],inactive
same,z-score,[7],0.49 (inactive)
CC(=O)O[C@@]12CO[C@@H]1CC(O)[C@@]1(C)C(=O)C(O)C3=C(C)C(O)C[C@@](O)(C(OC(=O)c4ccccc4)[C@H]21)C3(C)C (some centres undefined),fold change,[1]; [8],1 (inactive)
same,fold change,[1]; [9],0.634
same,cell count,[1]; [10],6370
same,cell count,[1]; [11],6370
same,z-score,[3]; [12],-0.382 (inactive)
same,z-score,[3]; [13],1.02
Cc1ccc(-n2nccn2)c(C(=O)N2CCN(c3nc4cc(Cl)ccc4o3)CCC2C)c1 (centres undefined),fold change,[1]; stronger effect = lower value,0.837 (inactive)
same,fold change,[1]; [9],0.399
same,cell count,[1]; [10],6970
same,cell count,[1]; [11],8330
same,z-score,[3]; [12],-0.269 (inactive)
same,z-score,[3]; [13],-2.87
CC=C(C)C(=O)NC(c1ccccc1)C(O)C(=O)OC1C[C@@]2(O)C(OC(=O)c3ccccc3)[C@@H]3[C@]4(OC(C)=O)COC4CC(O)[C@@]3(C)C(=O)C(OC(C)=O)C(=C1C)C2(C)C (some centres undefined),fold change,[1]; [8],1.27 (inactive)
same,fold change,[1]; [9],0.457
same,cell count,[1]; [10],1460
same,cell count,[1]; [11],1150
same,z-score,[3]; [12],1.29 (inactive)
same,z-score,[3]; [13],0.0967
CC(C)[C@@]12OC1C1O[C@]13[C@]1(OC1C[C@@H]1C4=C(CC[C@@]13C)C(=O)OC4)C2O (some centres undefined),fold change,[1]; [8],0.989 (inactive)
same,fold change,[1]; [9],0.482
same,cell count,[1]; [10],1650
same,cell count,[1]; [11],1670
same,z-score,[3]; [12],1.17 (inactive)
same,z-score,[3]; [13],-0.457
Clc1ccc(C(Cn2ccnc2)OCc2ccc(Sc3ccccc3)cc2)c(Cl)c1 (centres undefined),fold change,[1]; [8],0.851 (inactive)
same,fold change,[1]; [9],0.891
same,cell count,[1]; [10],6850
same,cell count,[1]; [11],8050
same,z-score,[3]; [12],-0.265 (inactive)
same,z-score,[3]; [13],0.16
O=c1cccc2n1CC1CNCC2C1 (centres undefined),fold change,[1]; stronger effect = lower value,0.908 (inactive)
same,fold change,[1]; [9],1.17
same,cell count,[1]; [10],7650
same,cell count,[1]; [11],8430
same,z-score,[3]; [12],-0.233 (inactive)
same,z-score,[3]; [13],-0.215
NC(CC(=O)N1CCn2c(nnc2C(F)(F)F)C1)Cc1cc(F)c(F)cc1F (centres undefined),fold change,[1]; [8],0.922 (inactive)
same,fold change,[1]; [9],0.671
same,cell count,[1]; [10],9670
same,cell count,[1]; [11],10500
same,z-score,[3]; [12],-0.323 (inactive)
same,z-score,[3]; [13],0.499
COc1cc(-n2c(=S)[nH]c3ccccc3c2=O)c(Cl)cc1Cl,fold change,[1]; stronger effect = lower value,0.878 (inactive)
same,fold change,[1]; [9],0.323
same,cell count,[1]; [10],6620
same,cell count,[1]; [11],7540
same,z-score,[3]; [12],0.632 (inactive)
same,z-score,[3]; [13],1.12
CC(=Cc1csc(C)n1)C1CC2OC2CCCC(C)C(O)C(C)C(=O)C(C)(C)C(O)CC(=O)O1 (centres undefined),fold change,[1]; [8],1.08 (inactive)
same,fold change,[1]; [9],1.17
same,cell count,[1]; [10],1520
same,cell count,[1]; [11],1410
same,z-score,[3]; [12],1.25 (inactive)
same,z-score,[3]; [13],0.224
O=C1CCC[C@@H]2[C@@H]3CCCN4CCC[C@H](CN12)[C@@H]34,fold change,[1]; [8],0.961 (inactive)
same,fold change,[1]; [9],1.02
same,cell count,[1]; [10],9040
same,cell count,[1]; [11],9410
same,z-score,[3]; [12],-0.296 (inactive)
same,z-score,[3]; [13],0.336
CC1CC[C@@]2(OC1)O[C@H]1C[C@H]3[C@@H]4CC=C5CC(O[C@@H]6OC(CO)C(O[C@@H]7OC(C)C(O)C(O)C7O)C(O)C6O[C@@H]6OC(C)C(O)C(O)C6O)CC[C@]5(C)[C@@H]4CC[C@]3(C)[C@@H]1C2C (some centres undefined),fold change,[1]; [8],0.658 (active)
same,fold change,[1]; [9],1.39
same,cell count,[1]; [10],1180
same,cell count,[1]; [11],1800
same,z-score,[3]; [12],2.01 (active)
same,z-score,[3]; [13],-1.08
